{
  "source": "PubChem BioAssay (NCI)",
  "note": "This is part of a sample that, as a whole, favours compounds with a hit. Of some 83,000 tested, about 20% had one in any assay.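 Method: cells in 96-well plates; compound added at one concentration; 48 h incubation; percent growth measured; values under 10 scored active.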 Unmarked numbers belong to inactive results. The source made the active and inactive calls.",
  "data": [
    {"test_system": "HL-60(TB) leukemia", "assay": "NCI-60 one-dose screen, 48 h (100 = growth as untreated, 0 = no growth, -100 = all killed)", "conditions": "10 µM unless noted", "values": [
      {"smiles": "Cc1cnc(-c2ccc(-c3ccc(NC(=O)Nc4c(F)cc(F)cc4F)cc3F)c3c2C(=O)NC3)[nH]1", "growth": "58.1%"},
      {"smiles": "O=C(Nc1ccc2[nH]ncc2c1)c1csc(Nc2ccccc2)n1", "growth": "9.35% (active)"},
      {"smiles": "COCCOC(=O)NC(=O)Nc1ccc(C(=O)c2ccc(Cl)cc2)cc1", "growth": "-13.3% (active)"},
      {"smiles": "CC(=O)CC(=O)c1ccccc1.[Cu+2]", "growth": "67.2%"},
      {"smiles": "Cc1ccc(S(=O)(=O)NCCCNc2nccc(-c3c(-c4ccccc4)nc4sccn34)n2)cc1", "growth": "-13.1% (active)"},
      {"smiles": "CN1CCN(Cc2ccc(NC(=O)c3cncc(C#Cc4nc(N)nc5[nH]ncc45)c3)cc2C(F)(F)F)CC1", "growth": "1.4% (active)"},
      {"smiles": "C=C1C(=O)O[C@H]2[C@H]1CC/C(COC(=O)c1cc3cc(OC)ccc3[nH]1)=C\\CC[C@@]1(C)O[C@@H]21", "growth": "-34.5% (active)"},
      {"smiles": "O=c1[nH]c(=O)n(Cc2ccc(F)cc2)cc1F", "growth": "88.7% [50 µM]"},
      {"smiles": "COc1cc(C2CC(=O)Nc3c2c(C)nn3-c2nc3ccccc3[nH]2)c(OC)c2c1OCO2", "note": "(centres undefined)", "growth": "26.2%"},
      {"smiles": "CC(C)C1=NOC(=O)C1=Cc1cn(-c2ccccc2)nc1-c1cccc([N+](=O)[O-])c1", "growth": "-4.77% (active)"},
      {"smiles": "CNC(=O)c1cc(Oc2ccc3c(c2)sc2nc(-c4ccc(Cl)c(C(F)(F)F)c4)cn23)ccn1", "growth": "35.8%"},
      {"smiles": "CCCN1C(=O)N(CCC)C2C1NN=c1s/c(=C3\\C(=O)N(C(C)C)c4ccccc43)c(=O)n12", "note": "(centres undefined)", "growth": "0.788% (active)"},
      {"smiles": "C[C@@H](c1ccc2c(c1)[nH]c1ccc(Cl)cc12)c1nc2ccc(Cl)cc2[nH]1", "growth": "0.0537% (active)"},
      {"smiles": "CCN(CC)c1ccc(C(=O)c2ccc(N(CC)CC)cc2)cc1", "growth": "9.59% (active)"},
      {"smiles": "O=C(O)CSCc1nnc2n(Cc3ccccc3)c(=O)c3c4c(sc3n12)CCCC4", "growth": "94.9%"},
      {"smiles": "CC12OC(CC(O)C1O)n1c3ccccc3c3c4c(c5c6ccccc6n2c5c31)C(=O)N(CCN1CCCC1)C4=O", "note": "(centres undefined)", "growth": "18.3%"},
      {"smiles": "C=C1C(=O)O[C@H]2[C@H]1CC/C(COC(=O)NCCOCCOCC(=O)Nc1ccc(OC)c(C(N)=O)c1O)=C\\CC[C@@]1(C)O[C@@H]21", "growth": "-6.3% (active)"},
      {"smiles": "COc1cc(C2CC(=O)Nc3n[nH]c(-c4ccccc4)c32)cc(OC)c1OC", "note": "(centres undefined)", "growth": "39.1%"},
      {"smiles": "Nc1nc(N)c2c(n1)NC(c1cccc(Nc3ccnc4cc(C(F)(F)F)ccc34)c1)CC(c1ccc(F)cc1)=N2", "note": "(centres undefined)", "growth": "17.8%"},
      {"smiles": "Brc1ccc(-c2nnc3c4[nH]ccc4ncn23)cc1", "growth": "100%"},
      {"smiles": "Cc1cc(N2CCCCC2)nc(N(CCNc2ccnc3cc(Cl)ccc23)Cc2ccccn2)n1", "growth": "41.6%"},
      {"smiles": "COc1ccc(OC)c(/C=C/[C@H]2O[C@@H](C)[C@H](O)[C@@H]2O)c1", "growth": "88.3%"},
      {"smiles": "CN(C)C=Nc1cc(Cl)ccc1Cl", "growth": "102%"},
      {"smiles": "FC(F)(F)Oc1cccc(-c2cc(NCCCCCCNc3cc(-c4cccc(OC(F)(F)F)c4)nc4ccc(N5CCCC5)cc34)c3cc(N4CCCC4)ccc3n2)c1", "growth": "21.7%"}
    ]}
  ]
}
